The list is not random: actives were taken first. Their share in the collection is about 3.7%.
tim23-1 inh = growth inhibitors of tim23-1 mutant yeast, primary screen, luminescence, uHTS | inhibition, % at 20 µM | 1.3% of 330,000 active | S. cerevisiae tim23-1 growth, BacTiter-Glo luminescence, 24 h;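 active = growth inhibition of the mutant yeast at or above 50%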;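 note: temperature-sensitive mutant grown at 25 °C; plate controls were DMSO-treated mutant yeast for no effect and medium wells lacking yeast for full effect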
PfHsp90 yeast 2 = growth inhibition of PfHsp90-expressing yeast, primary screen, antimalarial PfHsp90 inhibitor project, S. cerevisiae, BacTiter-Glo luminescence, single point, set 2 | 0.32% of 310,000 active | AID 504621, 2011 | BacTiter-Glo ATP, 48 h; yeast lacking PDR1 and PDR3 efflux regulators | inhibition, % at 9.4 µM;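 active = every replicate shows inhibition above about 80%, whatever the replicate mean, limit read from the data; inconclusive = mean inhibition reaches the set limit but some replicate falls short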;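 note: 0% = DMSO neutral controls and 100% = 20 µM radicicol positive controls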
tim10-1 inh = growth inhibitors of tim10-1 mutant yeast, primary screen, luminescence, uHTS | 2.2% of 330,000 active | AID 463190, 2010 | inhibition, % at 20 µM | S. cerevisiae tim10-1 ts strain growth, BacTiter-Glo, 24 h;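 active = inhibition of at least 40%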;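 note: mutant grown at 25 °C; 0% = DMSO wells with yeast and 100% = wells holding no yeast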
Rce1 inh = yeast Rce1p protease inhibitors, primary screen, biochemical, fluorescence, cell-free homogeneous. yeast membranes, quenched prenylated peptide cleavage fluorescence. 0.27% of 290,000 active. CAAX prenyl protease 2 (Saccharomyces cerevisiae (strain ATCC 204508 / S288c)), Q03530. calls only;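 active = fall in fluorescence gain of 50% or more versus controls, with final raw signal at or below 3038400; inconclusive = same 50% fall but final raw signal above 3038400; inactive = fall in fluorescence gain under 50%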;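 note: plate controls were neutral control wells for no effect and wells lacking membranes for full effect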
Target sequence (Q03530 whole entry, looked up): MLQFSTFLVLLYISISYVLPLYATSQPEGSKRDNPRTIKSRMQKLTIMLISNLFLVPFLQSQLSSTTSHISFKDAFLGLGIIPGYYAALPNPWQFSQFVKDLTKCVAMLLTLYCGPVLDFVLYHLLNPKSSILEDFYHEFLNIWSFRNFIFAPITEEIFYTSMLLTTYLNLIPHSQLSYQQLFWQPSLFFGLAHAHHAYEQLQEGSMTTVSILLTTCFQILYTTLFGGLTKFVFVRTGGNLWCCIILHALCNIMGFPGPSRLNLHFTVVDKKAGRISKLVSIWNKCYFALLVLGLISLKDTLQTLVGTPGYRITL
TIM10 inh = growth inhibitors of isogenic TIM10 control yeast, primary screen, counter-screen for tim10-1 yeast inhibitor project, luminescence, uHTS; S. cerevisiae TIM10 strain growth, BacTiter-Glo luminescence, 24 h; inhibition, % at 10 µM; 1.4% of 330,000 active;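 active = inhibition of 40% or more at the single tested concentration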;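 note: wild-type TIM10 isogenic control strain grown at permissive 25 °C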
tim10-1 conf = growth inhibitors of tim10-1 mutant yeast, confirmation, single concentration, luminescence, S. cerevisiae | shares compounds with tim10-1 inh | S. cerevisiae tim10-1 ts strain growth, BacTiter-Glo, 24 h | inhibition, % at 20 µM | 56% of 7,400 active | AID 463213, 2010;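 active = inhibition of yeast growth at or above a set limit in either of two repeat tests at 20 µM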;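 note: tim10-1 mutant grown at permissive 25 °C to find synthetic lethal compounds; 0% = DMSO yeast wells and 100% = medium wells without yeast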
* hit, by the source's call; i = inactive; ? = inconclusive; nt = not tested or not shown.

SMILES	tim23-1 inh	PfHsp90 yeast 2	tim10-1 inh	Rce1 inh	TIM10 inh	tim10-1 conf
OCCCn1c(CCNc2nc(-c3ccc(F)cc3)cs2)nc2cc(C(F)(F)F)ccc21	24	-5	36	i	11	nt
Cc1cc(O)c(C(=O)/C=C/c2ccc(C(C)C)cc2)c(=O)o1	43	-2	43*	i	31	33*
Cc1nn(-c2ccccc2)c2nc(N)c(C#N)c(-c3ccc(C(C)(C)C)cc3)c12	13	-9	-10	i	7	nt
COc1ccccc1/C=C\C(=O)NCC(=O)N/N=C/c1cccc(OC)c1O	10	-8	51*	i	14	-4
Cc1[nH]c2ccccc2c1C(O)CN1CCN(c2cccc(C(F)(F)F)c2)CC1 (configuration not stated)	-3	22	55*	i	26	48*
Cc1ccc(CNC(=O)CN2C(=O)CSc3ccc(S(=O)(=O)N4CCCCC4)cc32)cc1	12	-1	18	i	7	nt
COC(=O)c1nnn(-c2ccsc2C(=O)OC)c1C(=O)OC	15	nt	-3	i	-18	nt
O=C(Nc1cc(Cl)ccc1F)c1ccc(-n2cncn2)c([N+](=O)[O-])c1	7	nt	0	i	-4	nt
Brc1ccc(-c2nnc(-c3cccnc3)c3conc23)cc1	44	nt	51*	i	18	15
CCCCOP(=O)(c1ccc(N(C)C)cc1)C(O)c1ccccc1F (configuration not stated)	24	-33	43*	i	31	21
COc1ccc(N2CCN(C(=O)CCCN3C(=O)c4cccc5cccc(c45)C3=O)CC2)cc1	46	nt	49*	i	34	19
CC(=O)Nc1ccc(NC(=O)CSc2nc(C)nc3sc(C)c(C)c23)cc1	-22	-18	-11	i	9	nt
Cc1ccccc1N/N=C/c1c(C)nc2ccccn12	31	-8	45*	i	17	24
Cc1cc(C)nc(SCC(=O)N/N=C/c2ccc3c(c2)OCO3)n1	7	23	-5	i	-5	nt
CC(CCc1ccccc1)NC(=O)COC(=O)c1ccc([N+](=O)[O-])cc1 (configuration not stated)	2	0	-7	i	16	nt
CC1(C)CC2(CCO1)OC(=O)CC2C(=O)Nc1ccc(Cl)cc1[N+](=O)[O-] (configuration not stated)	-3	-13	5	i	-8	nt
COc1ccc2c(c1)CCc1c(C(=O)N3CCCc4ccccc43)noc1-2	42	-22	45*	i	34	34*
Cc1c(OCC(=O)OC(C)(C)C)ccc2c3c(c(=O)oc12)CCC3	20	7	13	i	20	nt
CC(Cc1c[nH]c2ccccc12)C(=O)N1CCN(c2ccccc2F)CC1 (configuration not stated)	17	6	97*	i	3	19
O=C(c1cc(-c2ccco2)nn1-c1cccc(Cl)c1)N1CCCCC1	41	-9	46*	i	16	27
CC(C)n1cc(C#N)c(N)n1	nt	12	nt	nt	nt	nt
CCOc1cccc(-c2nnc3sc(C4CCCCC4)nn23)c1	40	-20	41*	i	31	13
O=c1[nH]c2cccnc2n1-c1cccc([N+](=O)[O-])c1	4	nt	15	i	-4	nt
CC(C)OP(=O)(OC(C)C)C(Nc1ccc([N+](=O)[O-])cc1)c1cccc([N+](=O)[O-])c1 (configuration not stated)	23	-3	14	i	28	nt
COc1ccc(CNC(=O)Cn2nc(C(F)(F)F)c3c2CCC3)cc1	28	17	42*	i	21	21
SMILES	tim23-1 inh	PfHsp90 yeast 2	tim10-1 inh	Rce1 inh	TIM10 inh	tim10-1 conf
Cc1ccc(C)c(N2CCN(C(=O)c3ccc4nc(-c5ccco5)c(-c5ccco5)nc4c3)CC2)c1	2	nt	44*	i	5	37*
Cc1ccc(-c2cc(C(=O)NN=C3CCCC3)c3ccccc3n2)cc1	42	-13	44*	i	22	25
CCc1c(C)nc(SCC(=O)CC(=O)OC(C)C)c(C#N)c1C	42	nt	44*	i	27	31
COc1cccc(CNC(=O)c2ccc(NC(=O)C3=CSCCO3)cc2)c1	47	-7	45*	i	3	6
COc1cccc(C(=O)CSc2nnnn2C2CCCCC2)c1	46	-25	44*	i	11	37*
Cc1c(C)n(C)c2ccc(C(=O)N3CCN(c4ccccc4)CC3)cc12	38	-23	39	i	11	nt
Cc1ccc2c(c1)N(CC(=O)NC1CCC(C)CC1)C(=O)c1cccnc1O2 (configuration not stated)	28	24	11	i	1	nt
CC(OC(=O)c1ccc2ccccc2c1)C(=O)N(C)Cc1ccccc1 (configuration not stated)	19	4	14	nt	-28	nt
Cc1ccc2cc(C3C(C#N)=C(N)Oc4c3ccc3cccnc43)c(=O)[nH]c2c1 (configuration not stated)	31	9	22	i	16	nt
O=C(c1cc(COc2cccc(C(F)(F)F)c2)on1)N1CCC(c2ccccc2)CC1	14	-6	22	i	6	nt
COc1ccc(CC(=O)O/N=C(\N)Cc2cccc3ccccc23)cc1OC	34	-70	58*	i	29	48*
COc1cc(OC)c(C(=O)OCC(=O)NCC2CCCCC2)cc1OC	0	-29	9	nt	9	nt
CCCCc1ccc(NC(=S)NCC2CCCO2)cc1 (configuration not stated)	26	-23	45*	nt	34	34*
Cc1sc2ncnc(Sc3nnnn3-c3ccc(Cl)cc3)c2c1C	1	-31	27	i	13	nt
O=C(COc1ccc(S(=O)(=O)NC2CCCCC2)cc1)NC1CC1	-12	2	-21	nt	4	nt
Cc1sc(NC(=O)c2cc(-c3ccccc3)nc3ccccc23)c(C(N)=O)c1C	34	-78	41*	i	22	17
CC(=O)c1cccc(N(C(=O)CNC(=O)c2ccco2)C(C(=O)NC2CCCC2)c2ccco2)c1 (configuration not stated)	-1	-43	1	i	-2	nt
O=C(CNc1ccc2ccccc2c1)N/N=C/c1ccc([N+](=O)[O-])o1	38	-7	47*	i	33	41*

Screening data: PubChem BioAssay, several laboratories
